Nrf2 block – blocks Nrf2 signaling; 360,000 compounds, 2.1% hits; Potency, µM (highest dose often 46 µM), without a hit: top-dose activity change, negative = inhibition, usual class: inhibitors; AID 504444; A549 ARE-Fluc reporter, luciferase luminescence, 18-24 h; also: potency is read from the fitted curve at half-maximal effect; nearly all actives have a fitted effect of over 60% in size
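Nrf2 function is reported as luminescence of an ARE-controlled luciferase in A549 cells. Compounds were tested at several concentrations, and a CellTiter-Fluor read on the same wells flagged cytotoxicity.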
PI4K2A block – PI4K2A (human) kinase inhibition; purified PI4K2A, ADP-Glo luminescence, 1 h; hits give low values; activity change, negative = inhibition, % at 76.9 µM; Q9BTU6; 420,000 compounds, 0.13% hits; AID 1346378; in the data active = activity change below about -50%; inconclusive = mostly about -30% to -49%;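 also: -100% = wells without enzyme as full effect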
Target sequence (Q9BTU6 whole entry, looked up): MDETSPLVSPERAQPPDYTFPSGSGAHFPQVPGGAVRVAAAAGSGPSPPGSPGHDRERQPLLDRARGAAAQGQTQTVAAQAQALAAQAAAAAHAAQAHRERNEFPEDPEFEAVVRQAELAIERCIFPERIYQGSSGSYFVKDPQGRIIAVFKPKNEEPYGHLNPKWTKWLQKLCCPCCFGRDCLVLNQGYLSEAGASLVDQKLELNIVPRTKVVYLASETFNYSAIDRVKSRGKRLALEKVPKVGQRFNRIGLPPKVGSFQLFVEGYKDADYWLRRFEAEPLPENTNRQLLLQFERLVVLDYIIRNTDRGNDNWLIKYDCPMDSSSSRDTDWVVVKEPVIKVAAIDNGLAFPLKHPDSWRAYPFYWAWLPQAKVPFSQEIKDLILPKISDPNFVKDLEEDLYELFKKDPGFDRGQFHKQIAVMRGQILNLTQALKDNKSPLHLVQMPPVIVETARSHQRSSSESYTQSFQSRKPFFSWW
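In this quantitative HTS, ADP production by PI4K2A was quantified luminescently after 1 h at ambient temperature; 100 microM adenosine served as plate-quality control.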
Giardia killer – Giardia lamblia killing. Giardia lamblia trophozoite viability. activity change, % at 7.66 µM, hits read low. 340,000 compounds, 0.15% hits. AID 540267; in the data active = activity change below about -80%; inconclusive = between about -30% and that limit;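 also: parasites exposed to compound for two days anaerobically before the ATP read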
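Luminescence from cellular ATP indicates surviving trophozoites (100 cells/well) following 48 hrs anaerobic compound treatment at 37 deg C; signal develops 15-30 min at room temperature.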
KB-V1 MDR tox – KB-V1 MDR subline cytotoxicity | 400,000 compounds, 3.4% hits | Potency, µM (highest dose often 46.1 µM), hits mostly cytotoxic | KB-V1 MDR cells viability, CellTiter-Glo, 72 h; also: potency is read from the fitted curve at half-maximal effect; nearly all actives have a fitted effect of over 60% in size
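Cells of the MDR subline KB-V1 are plated, dosed with compound at multiple concentrations, and incubated 72 h at 37 degrees C; CellTiter-Glo is then added and luminescence read after 10 min.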
A549 tox – kills or reduces viability of A549 cells in Nrf2 counter-screen; 390,000 compounds, 0.16% hits; Potency, µM (series often up to 46 µM), for inactives: at the highest dose activity change, negative = cytotoxicity, usual class: inhibitors; AID 504648; A549 ARE-Fluc cells, CellTiter-Fluor viability, 18-24 h; also: potency is read from the fitted curve at half-maximal effect
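A549 ARE-Fluc cells in 5% FBS OPTI-MEM, 5000 cells/well, rested 2 h then exposed to compounds in concentration-response for 18-24 h at 37 °C. Viability by CellTiter-Fluor fluorescence (Ex 405/Em 525) after 30 min; luciferase luminescence (BugLite, 15 min, RT) read afterwards.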
KB-3-1 cytotox – KB-3-1 parental cell cytotoxicity | KB-3-1 viability, CellTiter-Glo ATP luminescence, 72 h | AID 1347075 | 400,000 compounds, 1.4% hits | Potency, µM (top dose mostly 46.1 µM), most hits filed as cytotoxic; also: potency is read from the fitted curve at half-maximal effect; nearly all actives have a fitted effect of over 60% in size
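Cytotoxicity in the drug-sensitive parental line KB-3-1 was scored as loss of CellTiter-Glo luminescence following 72 h incubation with compound. Values come from curve fitting of normalized concentration-response data.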
The depositor's hits bear a star; i = inactive; ? = inconclusive; . = no result given. Hits are enriched below; roughly 5.7% of the tested compounds scored in any of these assays. Unless noted, calls follow the shape of the dose curve; as a rule, active = well fitted curve in the direction sought with a large enough effect; inconclusive = small, poorly fitted or top-dose-only effect, or another doubt; inactive = no such curve, though single readings can be large; an effect the other way counts as inactive or inconclusive. Unless noted, % is scaled to controls: 0 for no effect and ±100 for the full control effect.

SMILES	Nrf2 block	PI4K2A block	Giardia killer	KB-V1 MDR tox	A549 tox	KB-3-1 cytotox
Cc1nc(N2CCN(C(=O)c3ccco3)CC2)c2c3c(sc2n1)CC(C)CC3 (stereo not given)	?	4.7	-1.9	8.2µM*	-0.1%	i
Cc1ccc(-n2nc3c4c(cccc4c2=O)-c2ccccc2-3)cc1	?	-2.7	-9.4	8.2µM*	16.4µM*	?
O=S(=O)(c1ccccc1F)N1CCN(CCc2ccccc2)CC1	18.4µM*	4.2	5.3	?	-4.2%	i
CC(C)(C)c1cnnn1-c1ccc(/C=N/Nc2ccc([N+](=O)[O-])cc2)cc1	?	-1.6	-21.0	i	16.4µM*	?
O=C(CN1CCC(n2nnc3ccccc32)CC1)NCc1cccs1	-18.1%	1.4	-1.3	23.1µM*	?	i
CNC1=C(N(C(C)=O)c2ccc(Br)cc2)C(=O)c2ccccc2C1=O	16.4µM*	-21.2	-21.0	?	?	?
CCCCN(C)C(=O)CSc1nnc(-c2cccnc2)n1C1CCCCC1	.	-4.4	.	.	.	.
Cc1cc(C)c(NC(=S)NCCCSC2CCCCC2)c(C)c1	20.6µM*	-10.8	2.5	?	-2.7%	i
CN(C)/C=C1\N=C(c2ccccc2)OC1=O	28.3%	-2.0	7.9	i	0.0%	i
Cc1cc2c(s1)c1cnn(Cc3ccc(C(F)(F)F)cc3)c(=O)c1n2C	15.4%	.	.	.	-4.0%	.
C(=C\c1nc2ccccc2[nH]1)/c1ccccc1	?	-55.4*	?	i	.	18.4µM*
N=c1oc2cc(O)ccc2cc1C(=O)Nc1ccc(Br)cc1	20.6µM*	1.0	-17.9	18.4µM*	2.9%	23.1µM*
O=C(CSc1nnc(Cc2cccs2)n1-c1ccccc1)Nc1ccccc1-c1ccccc1	.	3.0	.	.	.	.
O=C(CN1CCN(c2ccccc2)CC1)Nc1ccc(Oc2ccccc2)cc1	-8.7%	-1.2	-16.0	23.1µM*	-0.6%	i
COc1ccc(C2Nc3ccccc3C(=O)N2Cc2ccccc2Cl)cc1COc1ccc(NC(C)=O)cc1 (stereo not given)	-9.9%	.	.	.	-2.5%	.
COc1ccc(NC(=S)N(CCN(C)C)C(C)c2ccco2)cc1Cl (stereo not given)	-21.9%	2.1	0.8	23.1µM*	-4.0%	i
CCN(CC)C(=O)CC[C@H]1CC[C@]2(CCCN(C(=O)c3ccc4ccccc4n3)C2)O1	.	-1.5	.	.	.	.
O=C(c1ccccc1OCc1ccccc1)N(Cc1ccccn1)CC1CCCO1 (stereo not given)	.	-7.4	.	.	.	.
Cc1cccc(N2CCN(C(=O)C3CCN(c4ncnc5c4nc4n5CCCCC4)CC3)CC2C)c1 (stereo not given)	18.4µM*	1.6	-7.4	?	?	?
COC(=O)[C@]12C[C@H](CC(=O)NCc3ccc(C)o3)C(=O)N(Cc3ccc(Cl)cc3Cl)C1=C[C@H](C(C)C)O[C@@H]2C1CC1	.	-0.2	.	.	.	.
O=C(Nc1ccc2oc(-c3ccncc3)nc2c1)c1ccc2c(c1)OCCO2	?	-3.8	8.8	i	0.8%	i
CN(C1=NC(=O)C(CC(=O)Nc2ccc(Br)cc2)S1)c1ccc(O)cc1 (stereo not given)	23.1µM*	0.4	1.3	i	-13.9%	i
O=C(NCc1cccnc1)/C(=C/c1ccc(-c2cccc(C(F)(F)F)c2)o1)NC(=O)c1ccccc1	?	-0.9	-4.8	16.4µM*	7.9%	i
COc1ccc(-c2cn3nc(SCC(=O)Nc4cc(C)cc(C)c4)ccc3n2)cc1	.	0.1	.	i	-4.5%	i
Cc1ccccc1Oc1cc(NC(=O)CCCn2nc(C)c([N+](=O)[O-])c2C)cc([N+](=O)[O-])c1	?	1.7	4.6	3.26µM*	-4.4%	i
SMILES	Nrf2 block	PI4K2A block	Giardia killer	KB-V1 MDR tox	A549 tox	KB-3-1 cytotox
CC(=O)N1CCc2cc(S(=O)(=O)CCC(=O)N3CCN(c4cc(C)ccc4C)CC3)ccc21	14.6µM*	-4.8	-2.6	i	0.1%	i
Cc1ccc(-n2c(SCC(=O)Nc3ccc(S(=O)(=O)Nc4nccs4)cc3)nnc2-c2cccs2)cc1	.	2.1	.	.	.	.
CC(O)CNC(=O)C(=O)Nc1c2c(nn1-c1ccc(Cl)cc1)CSC2 (stereo not given)	.	-6.4	.	i	-4.3%	i
COc1ccc(CNC(=O)c2sc(=O)n(Cc3ccccc3OC)c2C)cc1	.	1.4	.	9.2µM*	.	?
O=C(O)c1ccc(S(=O)(=O)NC2CCCc3ccccc32)cc1 (stereo not given)	-12.1%	-3.9	0.6	i	-3.0%	i
CCOc1ccc(CN(C)c2ccc(S(=O)(=O)N3CCN(C)CC3)cc2[N+](=O)[O-])cc1OC	16.4µM*	-1.7	-2.0	2.31µM*	-4.2%	7.31µM*
N#C/C(=C\c1ccc(N2CCOCC2)c([N+](=O)[O-])c1)c1nc2ccccc2[nH]1	?	-0.7	-9.7	10.3µM*	?	?
COc1ccc(Nc2nc3[nH]c(=O)cc(O)c3s2)cc1	11.5%	-6.7	2.9	i	-12.0%	i
Cc1nc2ccc(NC(=O)c3ccc(F)cc3F)cc2c(=O)[nH]1	.	-11.6	.	.	.	.
Cc1ccccc1Nc1nnc(-c2ccc(C)c(S(=O)(=O)N3CCCCC3)c2)c2ccccc12	?	1.1	.	i	-13.2%	i
O=C(Cc1cccs1)Nc1ccc(-c2nnc(-c3ccccc3)o2)cc1	10.3%	2.7	6.9	i	0.3%	i
COc1cc(OC)c(OC)cc1/C=c1\[nH]c(=O)/c(=C/c2cc(OC)c(OC)cc2OC)[nH]c1=O	.	.	.	i	.	?
COc1ccc(CN(Cc2ccccc2)C(=O)c2ccc(OC)cc2O)cc1	3.5%	.	.	.	-4.3%	.
CCOC(=O)CSc1nc2nc(C)cc(C)n2n1	2.5%	-6.6	-7.2	i	-2.8%	i
Cc1cc2c(cc1C)C(c1cc(Br)ccc1F)CC(=O)N2 (stereo not given)	-15.9%	-2.3	?	13µM*	0.5%	8.2µM*
Cc1cccc(-c2nnc3n2N=C(c2ccccc2)CS3)c1	?	-2.0	-0.9	8.2µM*	-3.5%	?
